Experiment in all cases: DAPPL (digital affinity profiling via proximity ligation, sequencing); 10 mM Tris-HCl pH 7.5, 50 mM NaCl, 1 mM DTT, 4% glycerol, room temperature, 30 min; GST-TFs on glutathione beads, 16-mer random dsDNA library, 0.1% formaldehyde crosslink after washing; high values mean tight binding
For assay [1], the target named is T1, FEV (Homo sapiens, UniProt Q99581 1-238).
T1 sequence: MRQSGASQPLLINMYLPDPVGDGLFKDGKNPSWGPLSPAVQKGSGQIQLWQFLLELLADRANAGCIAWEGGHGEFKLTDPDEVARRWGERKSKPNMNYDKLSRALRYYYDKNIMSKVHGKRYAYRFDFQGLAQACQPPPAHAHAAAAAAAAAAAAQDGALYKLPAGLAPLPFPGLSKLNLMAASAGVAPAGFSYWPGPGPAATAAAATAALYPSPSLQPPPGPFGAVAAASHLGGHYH
The settings on record: protein: recombinant; tags: N-terminal GST; dsDNA, one strand shown. The procedure, abridged: (§1)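 Beads coated with glutathione captured GST-fused human transcription factors that had been expressed in yeast, and the factors were then given DNA barcodes and pooled with a tag-only sample. The pools were incubated with 200 nmole of a random double-stranded 16-mer DNA library in Tris/NaCl/DTT/glycerol buffer for 30 min at room temperature, washed, crosslinked with 0.1% formaldehyde and proximity-ligated with BsaI/T4 ligase at 37 °C for 1 h. PCR amplification and Illumina NextSeq500 sequencing came last. Binding signal is each hexamer's read frequency for a factor divided by its frequency for the tag-only sample.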

Assay [2] has as its target ETV5 (Homo sapiens, UniProt P41161 1-510). The settings on record: protein: recombinant; tags: N-terminal GST; dsDNA, one strand shown. The procedure, abridged:
as §1

In assay [3] the target is HSF1 (Homo sapiens, UniProt Q00613 1-529). The settings on record: protein: recombinant; tags: N-terminal GST; chain copies: 3; dsDNA, one strand shown. The essentials:
as §1

In assay [4] the target is T2, SPIC (Homo sapiens, UniProt Q8N5J4 1-248).
T2 sequence: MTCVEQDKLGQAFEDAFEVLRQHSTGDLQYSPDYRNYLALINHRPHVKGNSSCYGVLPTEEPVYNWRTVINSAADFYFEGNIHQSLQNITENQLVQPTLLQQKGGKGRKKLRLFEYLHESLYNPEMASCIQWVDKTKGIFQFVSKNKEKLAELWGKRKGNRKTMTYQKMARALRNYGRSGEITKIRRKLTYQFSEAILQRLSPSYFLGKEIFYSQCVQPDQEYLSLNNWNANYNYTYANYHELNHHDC
The settings on record: protein: recombinant; tags: N-terminal GST; dsDNA, one strand shown. The procedure, abridged:
as §1

Assay [5] addresses ELF4 (Homo sapiens, UniProt Q99607 1-663). To be noted: protein: recombinant; tags: N-terminal GST; dsDNA, one strand shown. The essentials: as §1
The target in assay [6] is T3, ELK4 (Homo sapiens, UniProt P28324-2 1-405).
T3 sequence: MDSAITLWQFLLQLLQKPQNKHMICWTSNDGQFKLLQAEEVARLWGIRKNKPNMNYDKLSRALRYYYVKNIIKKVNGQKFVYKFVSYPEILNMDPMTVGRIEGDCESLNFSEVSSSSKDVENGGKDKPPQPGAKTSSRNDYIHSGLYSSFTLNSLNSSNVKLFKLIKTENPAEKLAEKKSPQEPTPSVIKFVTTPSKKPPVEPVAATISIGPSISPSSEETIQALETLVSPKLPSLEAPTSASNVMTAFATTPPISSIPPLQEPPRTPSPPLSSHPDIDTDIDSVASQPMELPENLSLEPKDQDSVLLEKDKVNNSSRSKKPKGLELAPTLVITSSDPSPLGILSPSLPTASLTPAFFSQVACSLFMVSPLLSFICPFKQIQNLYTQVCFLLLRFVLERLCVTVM
The settings on record: protein: recombinant; tags: N-terminal GST; dsDNA, one strand shown. The essentials: as §1

Assay [7] addresses T4, ETV2 (Homo sapiens, UniProt O00321 1-342).
T4 sequence: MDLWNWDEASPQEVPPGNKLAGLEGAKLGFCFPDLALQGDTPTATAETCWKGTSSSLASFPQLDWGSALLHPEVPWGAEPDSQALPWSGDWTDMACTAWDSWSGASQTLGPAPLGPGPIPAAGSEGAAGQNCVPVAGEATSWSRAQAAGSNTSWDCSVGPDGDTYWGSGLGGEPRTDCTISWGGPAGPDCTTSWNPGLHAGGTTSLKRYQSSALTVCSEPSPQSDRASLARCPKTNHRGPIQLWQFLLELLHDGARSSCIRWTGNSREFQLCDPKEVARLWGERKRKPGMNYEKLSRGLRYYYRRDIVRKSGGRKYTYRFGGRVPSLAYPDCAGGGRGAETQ
To be noted: protein: recombinant; tags: N-terminal GST; dsDNA, one strand shown. The essentials:
as §1

Assay [8] deals with T5, ELF3 (Homo sapiens, UniProt P78545 1-371).
T5 sequence: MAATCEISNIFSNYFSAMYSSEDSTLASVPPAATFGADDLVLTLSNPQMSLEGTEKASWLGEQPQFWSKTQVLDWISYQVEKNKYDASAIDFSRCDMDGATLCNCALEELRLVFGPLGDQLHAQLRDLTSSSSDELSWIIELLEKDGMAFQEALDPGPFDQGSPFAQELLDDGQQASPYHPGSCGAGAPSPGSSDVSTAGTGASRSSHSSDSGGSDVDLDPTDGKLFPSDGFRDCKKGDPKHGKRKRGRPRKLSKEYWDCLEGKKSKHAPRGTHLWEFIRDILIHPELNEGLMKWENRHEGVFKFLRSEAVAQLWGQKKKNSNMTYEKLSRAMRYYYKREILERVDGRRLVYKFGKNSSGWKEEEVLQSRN
The settings on record: protein: recombinant; tags: N-terminal GST; dsDNA, one strand shown. The procedure, abridged:
as §1

Assay [9] deals with CRX (Homo sapiens, UniProt O43186 1-299). The settings on record: protein: recombinant; tags: N-terminal GST; dsDNA, one strand shown. The procedure, abridged: as §1
In assay [10] the target is ETV1 (Homo sapiens, UniProt P50549 1-477). The settings on record: protein: recombinant; tags: N-terminal GST; dsDNA, one strand shown. The procedure, abridged: as §1

This passage reports binding signal results from article PMC7862700, “An all-to-all approach to the identification of sequence-specific readers for epigenetic DNA modifications on cytosine”.

CRX, sequence (O43186 whole entry): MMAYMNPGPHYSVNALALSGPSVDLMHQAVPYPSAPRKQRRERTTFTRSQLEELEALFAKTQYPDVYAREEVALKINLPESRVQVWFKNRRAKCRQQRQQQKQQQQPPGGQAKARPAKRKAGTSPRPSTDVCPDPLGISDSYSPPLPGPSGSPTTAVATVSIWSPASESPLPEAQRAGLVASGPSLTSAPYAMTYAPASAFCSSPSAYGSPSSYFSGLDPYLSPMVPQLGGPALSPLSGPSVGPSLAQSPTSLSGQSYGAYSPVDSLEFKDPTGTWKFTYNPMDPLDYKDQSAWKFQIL
ELF4, sequence (Q99607 whole entry): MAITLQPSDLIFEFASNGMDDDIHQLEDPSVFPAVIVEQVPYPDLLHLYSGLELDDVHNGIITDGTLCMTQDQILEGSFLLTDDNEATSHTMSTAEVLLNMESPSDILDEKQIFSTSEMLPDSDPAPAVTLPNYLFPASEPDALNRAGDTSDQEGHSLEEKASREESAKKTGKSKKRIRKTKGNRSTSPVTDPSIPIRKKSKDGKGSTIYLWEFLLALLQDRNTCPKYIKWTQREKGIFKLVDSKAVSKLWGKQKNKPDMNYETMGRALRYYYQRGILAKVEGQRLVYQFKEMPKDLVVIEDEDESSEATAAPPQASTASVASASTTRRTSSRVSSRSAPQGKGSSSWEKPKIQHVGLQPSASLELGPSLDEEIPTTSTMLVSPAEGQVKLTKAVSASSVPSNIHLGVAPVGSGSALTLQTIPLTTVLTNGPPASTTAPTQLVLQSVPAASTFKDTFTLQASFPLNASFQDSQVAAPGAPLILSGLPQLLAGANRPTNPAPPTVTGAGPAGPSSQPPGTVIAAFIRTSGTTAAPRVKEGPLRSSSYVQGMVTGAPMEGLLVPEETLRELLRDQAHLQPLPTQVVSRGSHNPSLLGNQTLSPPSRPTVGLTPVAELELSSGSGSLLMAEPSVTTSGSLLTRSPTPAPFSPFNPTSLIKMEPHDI
HSF1, sequence (Q00613 whole entry): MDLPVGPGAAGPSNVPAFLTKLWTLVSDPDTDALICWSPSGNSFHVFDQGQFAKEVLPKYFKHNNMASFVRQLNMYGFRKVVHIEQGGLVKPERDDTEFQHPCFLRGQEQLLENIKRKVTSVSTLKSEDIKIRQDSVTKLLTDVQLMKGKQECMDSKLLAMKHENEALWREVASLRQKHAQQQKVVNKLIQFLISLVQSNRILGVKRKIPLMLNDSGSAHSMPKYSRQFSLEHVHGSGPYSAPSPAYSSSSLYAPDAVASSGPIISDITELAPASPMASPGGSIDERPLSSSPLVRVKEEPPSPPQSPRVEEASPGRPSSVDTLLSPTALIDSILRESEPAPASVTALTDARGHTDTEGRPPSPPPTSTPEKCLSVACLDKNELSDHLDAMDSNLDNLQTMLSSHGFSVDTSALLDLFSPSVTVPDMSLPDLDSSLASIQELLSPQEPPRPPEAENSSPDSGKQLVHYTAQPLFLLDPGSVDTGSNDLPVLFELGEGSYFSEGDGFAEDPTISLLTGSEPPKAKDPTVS
ETV1, sequence (P50549 whole entry): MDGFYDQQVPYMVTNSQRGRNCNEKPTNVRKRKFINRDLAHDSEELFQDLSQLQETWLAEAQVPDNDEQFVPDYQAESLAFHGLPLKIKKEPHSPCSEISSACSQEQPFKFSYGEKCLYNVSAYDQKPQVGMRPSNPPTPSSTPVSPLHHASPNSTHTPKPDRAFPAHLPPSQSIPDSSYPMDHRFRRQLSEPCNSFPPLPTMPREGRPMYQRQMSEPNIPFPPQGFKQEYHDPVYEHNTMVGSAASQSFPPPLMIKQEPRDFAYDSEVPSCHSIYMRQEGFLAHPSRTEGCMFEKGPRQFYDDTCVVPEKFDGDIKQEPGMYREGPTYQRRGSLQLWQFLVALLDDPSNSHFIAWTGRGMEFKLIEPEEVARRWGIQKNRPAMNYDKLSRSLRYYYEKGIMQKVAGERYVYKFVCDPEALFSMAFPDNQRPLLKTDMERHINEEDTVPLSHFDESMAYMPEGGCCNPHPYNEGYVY
ETV5, sequence (P41161 whole entry): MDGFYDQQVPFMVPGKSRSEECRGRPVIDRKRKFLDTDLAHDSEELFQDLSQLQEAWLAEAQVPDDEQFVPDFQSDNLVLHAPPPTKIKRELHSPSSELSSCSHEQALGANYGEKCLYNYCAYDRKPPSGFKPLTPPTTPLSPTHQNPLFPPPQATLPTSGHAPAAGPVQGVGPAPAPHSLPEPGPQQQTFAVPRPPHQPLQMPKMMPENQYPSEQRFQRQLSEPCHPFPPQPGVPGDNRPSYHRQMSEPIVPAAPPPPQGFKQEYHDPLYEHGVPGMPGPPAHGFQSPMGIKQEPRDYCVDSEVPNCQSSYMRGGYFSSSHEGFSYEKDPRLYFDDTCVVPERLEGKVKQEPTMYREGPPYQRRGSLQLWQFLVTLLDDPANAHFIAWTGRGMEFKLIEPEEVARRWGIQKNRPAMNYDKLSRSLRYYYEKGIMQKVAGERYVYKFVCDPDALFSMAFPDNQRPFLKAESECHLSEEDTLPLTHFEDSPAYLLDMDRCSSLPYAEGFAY

Take AAATCC: the binding signal in assay [1] was 2.56 fold enrichment (6-mer frequency, TF over GST control); in [2], 1.64 fold enrichment (6-mer frequency, TF over GST control); in assay [3] it was 1.9 fold enrichment (6-mer frequency, TF over GST control); in assay [4], 1.5 fold enrichment (6-mer frequency, TF over GST control); in assay [5], 1.51 fold enrichment (6-mer frequency, TF over GST control); in [6], 1.47 fold enrichment (6-mer frequency, TF over GST control). In addition, the binding signal is 1.45 fold enrichment (6-mer frequency, TF over GST control) in [7]; 1.34 fold enrichment (6-mer frequency, TF over GST control) in assay [8]; 2.53 fold enrichment (6-mer frequency, TF over GST control) in assay [9]; 1.58 fold enrichment (6-mer frequency, TF over GST control) in [10].
Turning to TTCATT, the binding signal in assay [1] was 1.23 fold enrichment (6-mer frequency, TF over GST control); in assay [2] it was 1.29 fold enrichment (6-mer frequency, TF over GST control); in assay [3], 1.12 fold enrichment (6-mer frequency, TF over GST control); in [4], 1.37 fold enrichment (6-mer frequency, TF over GST control); in [5], 1.21 fold enrichment (6-mer frequency, TF over GST control); in assay [6] it was 1.29 fold enrichment (6-mer frequency, TF over GST control). The binding signal in [7] was 1.17 fold enrichment (6-mer frequency, TF over GST control); in assay [8], 1.12 fold enrichment (6-mer frequency, TF over GST control); in assay [9] it was 1.15 fold enrichment (6-mer frequency, TF over GST control); in assay [10] it was 1.21 fold enrichment (6-mer frequency, TF over GST control).
As for ACATAA, the binding signal in assay [1] is 1.04 fold enrichment (6-mer frequency, TF over GST control); in assay [2] it was 1.13 fold enrichment (6-mer frequency, TF over GST control); in assay [3], 1.2 fold enrichment (6-mer frequency, TF over GST control); in [4], 1.19 fold enrichment (6-mer frequency, TF over GST control); in [5] it was 1.09 fold enrichment (6-mer frequency, TF over GST control); in assay [6], 1.14 fold enrichment (6-mer frequency, TF over GST control). Further, the binding signal was 1.15 fold enrichment (6-mer frequency, TF over GST control) in [7]; 1.17 fold enrichment (6-mer frequency, TF over GST control) in assay [8]; 1.34 fold enrichment (6-mer frequency, TF over GST control) in assay [9]; 1.07 fold enrichment (6-mer frequency, TF over GST control) in assay [10].
With TCCAAC, the binding signal in assay [1] is 1.21 fold enrichment (6-mer frequency, TF over GST control); in assay [2], 1.14 fold enrichment (6-mer frequency, TF over GST control); in assay [3], 1.11 fold enrichment (6-mer frequency, TF over GST control); in [4] it was 1.26 fold enrichment (6-mer frequency, TF over GST control); in assay [5], 1.24 fold enrichment (6-mer frequency, TF over GST control); in assay [6], 1.21 fold enrichment (6-mer frequency, TF over GST control). For the same sequence, the binding signal in assay [7] was 1.22 fold enrichment (6-mer frequency, TF over GST control); in [8] it was 1.23 fold enrichment (6-mer frequency, TF over GST control); in [9], 1.05 fold enrichment (6-mer frequency, TF over GST control); in assay [10], 1.2 fold enrichment (6-mer frequency, TF over GST control).
For the sequence ATCCTC, the binding signal is 1.48 fold enrichment (6-mer frequency, TF over GST control) in assay [1]; 1.46 fold enrichment (6-mer frequency, TF over GST control) in assay [2]; 1.67 fold enrichment (6-mer frequency, TF over GST control) in [3]; 1.31 fold enrichment (6-mer frequency, TF over GST control) in assay [4]; 1.47 fold enrichment (6-mer frequency, TF over GST control) in assay [5]; 1.39 fold enrichment (6-mer frequency, TF over GST control) in assay [6]. Also, the binding signal in [7] is 1.68 fold enrichment (6-mer frequency, TF over GST control); in assay [8], 1.42 fold enrichment (6-mer frequency, TF over GST control); in assay [9], 2.46 fold enrichment (6-mer frequency, TF over GST control); in assay [10], 1.55 fold enrichment (6-mer frequency, TF over GST control).
Consider ACGTCC, for which the binding signal in assay [1] is 1.81 fold enrichment (6-mer frequency, TF over GST control); in assay [2], 1.65 fold enrichment (6-mer frequency, TF over GST control); in assay [3], 1.07 fold enrichment (6-mer frequency, TF over GST control); in assay [4], 1.59 fold enrichment (6-mer frequency, TF over GST control); in assay [5], 1.54 fold enrichment (6-mer frequency, TF over GST control); in assay [6], 1.46 fold enrichment (6-mer frequency, TF over GST control). The binding signal in assay [7] was 1.39 fold enrichment (6-mer frequency, TF over GST control); in assay [8] it was 1.39 fold enrichment (6-mer frequency, TF over GST control); in assay [9], 1.01 fold enrichment (6-mer frequency, TF over GST control); in assay [10] it was 1.63 fold enrichment (6-mer frequency, TF over GST control).
Turning to AACCTC, the binding signal in assay [1] was 1.18 fold enrichment (6-mer frequency, TF over GST control); in assay [2], 1.22 fold enrichment (6-mer frequency, TF over GST control); in assay [3], 1.17 fold enrichment (6-mer frequency, TF over GST control); in [4], 1.4 fold enrichment (6-mer frequency, TF over GST control); in assay [5], 1.2 fold enrichment (6-mer frequency, TF over GST control); in [6] it was 1.26 fold enrichment (6-mer frequency, TF over GST control). Besides, the binding signal in [7] was 1.32 fold enrichment (6-mer frequency, TF over GST control); in assay [8], 1.28 fold enrichment (6-mer frequency, TF over GST control); in assay [9], 1.11 fold enrichment (6-mer frequency, TF over GST control); in [10] it was 1.24 fold enrichment (6-mer frequency, TF over GST control).
